H9c2 protect: cardioprotection against H2O2-induced cell death, primary screen, uHTS, H9c2 cells, ATPLite luminescence | H9c2 cardiomyocytes, H2O2 injury protection, 2 h | protection from H2O2 cell death, % at 20 µM | 0.63% of 360,000 active | AID 588492, 2011;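 active = compounds giving at least 50% protection of heart cells from peroxide-induced death in the single-dose screen, raw or plate-pattern-corrected value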;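 also: 0% = DMSO wells with peroxide and 100% = DMSO wells without peroxide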
Yeast superoxide: reduction of superoxide in aged yeast, primary screen, HTS; S. cerevisiae aged cells, superoxide DHE fluorescence; hits give low values; superoxide response (% of plate mean), % at 10 µM; 0.18% of 330,000 active; AID 2690, 2010;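 active = superoxide response under a set limit, about three screen SD below normal, cut at about 65% in these data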;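 also: yeast aged for seven days with compound at 30 °C before DHE staining; 100% = average MFI of all compound-treated wells on the plate with controls excluded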
p-CIP stab down: p/CIP-EGFP fusion destabilizers, primary screen, fluorescence, F442A cells; 16 h; decrease of EGFP signal, % at 10 µM; 0.01% of 290,000 active; Q05BA5;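 active = EGFP signal decrease of at least 30% at 10 µM or well 3 SD below plate mean, unless failing retest; inactive = the rest, including hits failing retest or dose response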
V-ATPase pH: regulators of yeast V-ATPase proton pumping, primary screen, pHLuorin cytosolic pH fluorescence; S. cerevisiae; response, % at 10 µM; 0.37% of 350,000 active; AID 504577, 2011; in the data active = response mostly above about 7.3%, no sharp cut-off; inactive = mostly below about 5.4%; also: actives read high
MIN6 prolif-1: inducers of MIN6 beta-cell proliferation, primary screen, ATP luminescence, uHTS; 0.29% of 330,000 active; proliferation, % at 10 µM; MIN6 cells proliferation, ATPlite luminescence, 48 h; cells starved in 0.2% serum; 100% = growth in 10% serum; AID 2380, 2010;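 active = compounds whose signal lies at least 3.5 SD above the mean of all wells on their plate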;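 also: 0% = DMSO-treated cells in low-serum medium and 100% = 10% serum control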
HSV augment: enhancers of HSV replication in host cells, fold increase, host cell viability. HSV replication augmentation in cells. maximum fold increase. 0.005% of 220,000 active. AID 1956, 2009; in the data active = maximum fold increase above about 1.5; tested in PC3 cells
MIN6 prolif-2: inducers of beta-cell proliferation in MIN6, confirmation, MIN6 cells, mouse; shares compounds with MIN6 prolif-1; ATPlite luminescence, 48 h; cells kept in 0.2% serum; scaled between 0.2% and 10% serum; proliferation increase, % at 50 µM; 920 tested, under 10 active;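 active = proliferation increase above 40% at any of the four tested concentrations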
The depositor's hits bear a star. Only some compounds are listed: those with a hit (about 1.4% of all), similar ones and a draw of the others.

Results for Cn1c(N)c(S(=O)(=O)NCc2ccc(F)cc2)c(=O)n(C)c1=O ?
H9c2 protect: 1; Yeast superoxide: 98; p-CIP stab down: 1; V-ATPase pH: 0; MIN6 prolif-1: -2

What do the screens show for `Cc1sc(NC(=O)Cc2ccc3c(c2)OCO3)nc1-c1ccc2c(c1)CCN2C(=O)c1ccccc1F`?
H9c2 protect: -4; Yeast superoxide: 97; p-CIP stab down: -3; V-ATPase pH: 6; MIN6 prolif-1: -1; HSV augment: inactive

How did CCOC(=O)c1ccccc1NC(=O)CN(c1ccccc1C)S(C)(=O)=O do in these assays?
H9c2 protect: 0; Yeast superoxide: 93; p-CIP stab down: -16; V-ATPase pH: 2; MIN6 prolif-1: 8.4*; HSV augment: inactive; MIN6 prolif-2: -3

Results for CCCC(=O)N1CCC1(C)C(=O)Nc1ccc(-n2cccc2)cc1 (configuration not stated) ?
H9c2 protect: 12

How did O=C(OCC(=O)N1CCCC1)c1cccs1 do in these assays?
H9c2 protect: 3; Yeast superoxide: 101; p-CIP stab down: 8; V-ATPase pH: 4; MIN6 prolif-1: 8.1*; HSV augment: inactive; MIN6 prolif-2: 1

How did COc1cccc(NC(=O)c2nn(C)c3c2CS(=O)(=O)c2ccccc2-3)c1 do in these assays?
H9c2 protect: -1; Yeast superoxide: 94; p-CIP stab down: 2; V-ATPase pH: -3; MIN6 prolif-1: 1

Results for O=C(Cn1cc2c(n1)CCCCC2)NCc1ccccn1 ?
H9c2 protect: -22; Yeast superoxide: 98; p-CIP stab down: 3; V-ATPase pH: -2; MIN6 prolif-1: 12*; HSV augment: inconclusive; MIN6 prolif-2: -3

Results for O=C1NC[C@H](c2ccccc2)OC(=O)[C@@H](Cc2ccc(F)cc2)CC/C=C/C[C@@H]1CC(=O)N(CCO)Cc1ccccc1 ?
H9c2 protect: 28; Yeast superoxide: 106; V-ATPase pH: -4; MIN6 prolif-1: -5

How did COCCCN(C(=O)C1=COCCO1)c1c(N)n(Cc2ccccc2)c(=O)[nH]c1=O do in these assays?
H9c2 protect: -1; V-ATPase pH: -3

What do the screens show for `Cc1nnc(SCC(=O)N(C)c2ccccc2)n1Cc1ccccc1`?
H9c2 protect: -3; Yeast superoxide: 114; p-CIP stab down: 1; V-ATPase pH: -4; MIN6 prolif-1: -3; HSV augment: inactive

How did COc1ccc(CCNC(=O)CCN2C(=O)c3cccc4cccc(c34)C2=O)cc1OC do in these assays?
H9c2 protect: 10; Yeast superoxide: 95; p-CIP stab down: 5; V-ATPase pH: -3; MIN6 prolif-1: 7.9*; HSV augment: inactive; MIN6 prolif-2: 0

How did O=C1OCCN1C(=O)[C@H]1[C@H](c2ccc(Cl)cc2)C(c2ccccc2)=NN1c1ccc(Br)cc1 do in these assays?
H9c2 protect: 18; Yeast superoxide: 109; V-ATPase pH: -1

How did Cc1ccc(SCCC(=O)N2CCOCC2)cc1 do in these assays?
H9c2 protect: 2; Yeast superoxide: 83; p-CIP stab down: -9; V-ATPase pH: 6; MIN6 prolif-1: 5.1*; HSV augment: inactive; MIN6 prolif-2: 2

How did Cc1[nH]n(-c2ccccc2)c(=O)c1/C=N/NC(=O)c1cccc([N+](=O)[O-])c1 do in these assays?
H9c2 protect: 8; Yeast superoxide: 118; p-CIP stab down: -4; V-ATPase pH: -3; MIN6 prolif-1: -6; HSV augment: inactive

What do the screens show for `CN(C)c1ccc(C(C(=O)NC2CCCCC2)N(Cc2ccco2)C(=O)c2snc(C(N)=O)c2N)cc1` (configuration not stated)?
H9c2 protect: 53*; Yeast superoxide: 91; p-CIP stab down: -2; V-ATPase pH: -5; MIN6 prolif-1: -3

How did Cc1nc(N2CCOCC2)nc(N2CCCCC2C)c1[N+](=O)[O-] (configuration not stated) do in these assays?
H9c2 protect: 0; Yeast superoxide: 107; p-CIP stab down: 3; V-ATPase pH: -1; MIN6 prolif-1: 8.1*; HSV augment: inactive; MIN6 prolif-2: -5

How did Cc1coc2cc3oc(=O)cc(C)c3cc12 do in these assays?
H9c2 protect: 10; Yeast superoxide: 95; p-CIP stab down: -2; V-ATPase pH: -5; MIN6 prolif-1: 7.3*; HSV augment: inactive; MIN6 prolif-2: 4

Results for COCCCNC(=S)NCCCNc1nc2cc3c(cc2cc1C#N)OCO3 ?
H9c2 protect: -5; Yeast superoxide: 98; p-CIP stab down: -7; V-ATPase pH: 0; MIN6 prolif-1: 5.8*; HSV augment: inactive; MIN6 prolif-2: 4

Results for O=C(CSc1nc2ccccc2[nH]1)Nc1ccc(N2CCOCC2)cc1 ?
H9c2 protect: 2; Yeast superoxide: 105; p-CIP stab down: -3; V-ATPase pH: -2; MIN6 prolif-1: -4

How did CN1CCN(c2nc(C#N)cc(-c3ccccc3)n2)CC1 do in these assays?
H9c2 protect: 17; Yeast superoxide: 104; p-CIP stab down: -10; V-ATPase pH: -3; MIN6 prolif-1: 9.8*; HSV augment: inactive; MIN6 prolif-2: -5

Results for Cc1ccc(CNc2ncnc(N)c2[N+](=O)[O-])cc1 ?
H9c2 protect: 41; Yeast superoxide: 100; p-CIP stab down: -12; V-ATPase pH: -2; MIN6 prolif-1: 7.8*; HSV augment: inactive; MIN6 prolif-2: 8

What do the screens show for `O=C(NCC(=O)N(Cc1ccc(F)cc1)C(C(=O)NC1CCCC1)c1ccco1)c1ccco1` (configuration not stated)?
H9c2 protect: 20; Yeast superoxide: 84; p-CIP stab down: -6; V-ATPase pH: 0; MIN6 prolif-1: 7.1*; HSV augment: inactive; MIN6 prolif-2: -2

Results for Cc1ccc(S(=O)(=O)N2CCN(C(=O)c3nn(C(C)C)c(=O)c4ccccc34)CC2)cc1C ?
H9c2 protect: 23; Yeast superoxide: 90; p-CIP stab down: 12; V-ATPase pH: -3; MIN6 prolif-1: 5.4*; HSV augment: inactive; MIN6 prolif-2: -5

How did COCCN(C(=O)COC(=O)C1CC1)c1c(N)n(Cc2ccccc2)c(=O)[nH]c1=O do in these assays?
H9c2 protect: 0; Yeast superoxide: 99; V-ATPase pH: 3; MIN6 prolif-1: 4

Results for O=C(NCC(=O)N1CCCC(C(F)(F)F)C1)c1ccco1 (configuration not stated) ?
H9c2 protect: -10; Yeast superoxide: 89; V-ATPase pH: 3; MIN6 prolif-1: 12*; MIN6 prolif-2: 1

How did CCCc1cc(=O)[nH]c(SCC(=O)N(CCC#N)c2ccc3c(c2)OCCO3)n1 do in these assays?
H9c2 protect: 6; V-ATPase pH: 1; MIN6 prolif-1: -3

How did Cc1ccc(C(=O)Nc2ccnc(-c3cccnc3)n2)cc1 do in these assays?
H9c2 protect: 20; Yeast superoxide: 101; p-CIP stab down: 4; V-ATPase pH: 5; MIN6 prolif-1: 1; HSV augment: inactive

High-throughput results: PubChem BioAssay, several laboratories
